# Test results: PubChem BioAssay
# A number with no mark means an inactive call.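 Rule for the calls, unless noted: active = inhibition over a set limit, the all-compound mean plus 3 SD, in both replicate runs; inconclusive = over that limit in just one replicate run; inactive = at or under that limit in both runs.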 Results filed as inconclusive are left out.
# Test: viability of PTEN-null HCT116 cells – cell-based, HCT116 clonal line, CellTiter-Glo, pilot screen (AID 824;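 active = viability at or below 27.92% in each of two runs, the all-compound median minus 4 SD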;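 note: 0% = 20 µM Hyamine control and 100% = vehicle cell control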)
# Settings: HCT116 PTEN-deleted viability, 60 h, at 10 µM, active compounds read low
row,Structure (SMILES),viability [%]
1,CC1CCc2nn(CC(=O)NCc3ccc4c(c3)OCO4)cc2C1 (stereo not given),94.5
2,CCC(C)(C(=O)NC1CCCC1)N(Cc1cccs1)C(C)=O (stereo not given),96.3
3,COc1ccc(CCNC(=O)c2cnn3ccccc23)c(OC)c1OC,87.8
4,CC1CCCN(S(=O)(=O)c2coc(C(N)=O)c2)C1 (stereo not given),99.5
5,Cn1c(C(=O)NCC2CCCO2)cc2c(=O)n(C)c3ccccc3c21 (stereo not given),90.7
6,O=C(Nc1cnn(Cc2ccc(Cl)cc2Cl)c1)c1noc2c1CCCC2,82.7
7,Clc1cccc(N2CCN(Cc3nc(-c4ccccc4)no3)CC2)c1,90
8,COC(=O)C1=C(C)NC(C)=C(C(=O)OC)C1C1CC=CCC1 (stereo not given),87.1
9,Cc1nnc(SCC(=O)NCc2ccccc2)s1,102
10,CC1=C(C(=O)Nc2ccc(F)cc2)C(c2cccc(C)c2)n2nc(CCCO)nc2N1 (stereo not given),100
11,CCOc1ccc(OCCCCN(C)C)cc1,93.5
12,CCCC(=O)C1=C(N(C)c2ccccc2)CC(C)(C)C(C(=O)OC)C1=O (stereo not given),92.9
13,CC1Cc2ccccc2N1C(=O)C12CCC(C)(C(=O)C1)C2(C)C (stereo not given),89.9
14,CC1CN(c2ccc(Oc3ccccc3)cc2)c2nc3c(c(=O)n(CC(N)=O)c(=O)n3C)n2C1 (stereo not given),94.4
15,COc1ccc(N2CCN(C(c3ccccc3)c3sc4nc(C)nn4c3O)CC2)cc1 (stereo not given),97.3
16,O=C(CCn1c(=O)oc2ccccc21)NCc1ccco1,99.4
17,COc1cccc(C2CC(c3ccc(C)cc3)n3nc(N)nc3N2)c1 (stereo not given),98.6
18,Cc1onc(-c2c(Cl)cccc2Cl)c1C(=O)NCC1CCCO1 (stereo not given),92.9
19,CC(=O)Nc1cccc(NC(=O)CSc2nn3c(=O)c(C)nnc3s2)c1,103
20,Cc1ccc2cc(CCNC(=O)C(C)C)c(=O)[nH]c2c1C,99.1

row,Structure (SMILES),viability [%]
1,CCOC(=O)c1c(C)n(C)c2c(C)cc(O)c(OC(C)=O)c12,86.8
2,CC(C)(O)C#Cc1ccc(C(=O)N2CCN(C(=O)c3ccco3)CC2)cc1,99.8
3,COc1ccc(-n2ncc3c(N4CCC(C)CC4)ncnc32)cc1,93.6
4,CCc1nc2sc(C)c(C)c2c(=O)n1CCO,102
5,COc1cc2c(cc1OC)CN(C(=O)CSc1nc3[nH]ncc3c(=O)n1-c1ccccc1)CC2,90.9
6,Cc1ccccc1-n1c(Cn2c(=O)sc3ccccc32)nnc1SCC(N)=O,106
7,Cc1nc2sc(C(c3cccs3)N3CCOCC3)c(O)n2n1 (stereo not given),94.2
8,Cc1nc2ccccc2c2oc(C(=O)N3CCN(C(=O)c4ccco4)CC3)cc12,107
9,CCC(C)NC(=O)c1cn(CC)c2ccc(S(=O)(=O)N(C)C)cc2c1=O (stereo not given),93.4
10,O=C(OCN1C(=O)c2ccccc2C1=O)C1CCCCC1,91
11,O=C(Nc1nc(-c2ccccn2)cs1)C1CC1,70.5
12,COCCOC(=O)C1=C(C)N=c2s/c(=C\c3cccs3)c(=O)n2C1c1cccs1 (stereo not given),82.7
13,CCOC(=O)c1sc2nc(NC(=O)C(C)(C)C)sc2c1C,74
14,Cn1c(Cc2ccccc2)nnc1SCC(=O)NC1CCCCC1,103
15,CCCNC(=O)C1CC(=O)N(c2ccc(OCC(=O)Nc3cc(C)cc(C)c3)cc2)C1 (stereo not given),90.4
16,O=P(O)(CN1CCCCCC1)CN1CCCCCC1,105
17,O=c1oc2c3c4c(cc2cc1-c1nc2ccccc2[nH]1)CCCN4CCC3,89.7
18,CCOC(=O)c1[nH]c(C)c(C(=O)NC)c1C,90.8
19,CCCOc1ccc(C2C(C(=O)OC)=CN(CCOC)C=C2C(=O)OC)cc1,84.4
20,CCCCN(CC)CCCNC(=O)c1cc2c(=O)n(C)c3ccccc3c2n1C,54.6

# Test: RAM pathway blockade in budding yeast – dse1pr::URA3 reporter, 5-FOA selection, pilot screen (AID 869);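 note: 0% = DMSO wells with no growth and 100% = 10 µM 1-NA-PP1 with full growth; RAM network block rescues cells from 5-FOA so hits raise OD615 growth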
# Settings: S. cerevisiae dse1pr::URA3 5-FOA growth, OD615, 2 d; at 10 µM; active compounds read high; strain carries analog-sensitive mutant Cbk1 kinase
row,Structure (SMILES),inhibition [%]
1,CC1CCc2nn(CC(=O)NCc3ccc4c(c3)OCO4)cc2C1 (stereo not given),-0.525
2,CCC(C)(C(=O)NC1CCCC1)N(Cc1cccs1)C(C)=O (stereo not given),0.55
3,COc1ccc(CCNC(=O)c2cnn3ccccc23)c(OC)c1OC,1.33
4,CC1CCCN(S(=O)(=O)c2coc(C(N)=O)c2)C1 (stereo not given),1.33
5,Cn1c(C(=O)NCC2CCCO2)cc2c(=O)n(C)c3ccccc3c21 (stereo not given),2.33
6,O=C(Nc1cnn(Cc2ccc(Cl)cc2Cl)c1)c1noc2c1CCCC2,0.895
7,Clc1cccc(N2CCN(Cc3nc(-c4ccccc4)no3)CC2)c1,-1.2
8,COC(=O)C1=C(C)NC(C)=C(C(=O)OC)C1C1CC=CCC1 (stereo not given),2.73
9,Cc1nnc(SCC(=O)NCc2ccccc2)s1,0.99
10,CC1=C(C(=O)Nc2ccc(F)cc2)C(c2cccc(C)c2)n2nc(CCCO)nc2N1 (stereo not given),-0.19
11,CCOc1ccc(OCCCCN(C)C)cc1,3.26
12,CCCC(=O)C1=C(N(C)c2ccccc2)CC(C)(C)C(C(=O)OC)C1=O (stereo not given),-0.705
13,CC1Cc2ccccc2N1C(=O)C12CCC(C)(C(=O)C1)C2(C)C (stereo not given),0.8
14,CC1CN(c2ccc(Oc3ccccc3)cc2)c2nc3c(c(=O)n(CC(N)=O)c(=O)n3C)n2C1 (stereo not given),2.65
15,COc1ccc(N2CCN(C(c3ccccc3)c3sc4nc(C)nn4c3O)CC2)cc1 (stereo not given),2.81
16,O=C(CCn1c(=O)oc2ccccc21)NCc1ccco1,2.08
17,COc1cccc(C2CC(c3ccc(C)cc3)n3nc(N)nc3N2)c1 (stereo not given),-0.18
18,Cc1onc(-c2c(Cl)cccc2Cl)c1C(=O)NCC1CCCO1 (stereo not given),-1.21
19,CC(=O)Nc1cccc(NC(=O)CSc2nn3c(=O)c(C)nnc3s2)c1,1.29
20,Cc1ccc2cc(CCNC(=O)C(C)C)c(=O)[nH]c2c1C,1.52

row,Structure (SMILES),inhibition [%]
1,CCOC(=O)c1c(C)n(C)c2c(C)cc(O)c(OC(C)=O)c12,1.42
2,CC(C)(O)C#Cc1ccc(C(=O)N2CCN(C(=O)c3ccco3)CC2)cc1,0.66
3,COc1ccc(-n2ncc3c(N4CCC(C)CC4)ncnc32)cc1,1.94
4,CCc1nc2sc(C)c(C)c2c(=O)n1CCO,0.35
5,COc1cc2c(cc1OC)CN(C(=O)CSc1nc3[nH]ncc3c(=O)n1-c1ccccc1)CC2,1.19
6,Cc1ccccc1-n1c(Cn2c(=O)sc3ccccc32)nnc1SCC(N)=O,0.455
7,Cc1nc2sc(C(c3cccs3)N3CCOCC3)c(O)n2n1 (stereo not given),1.54
8,Cc1nc2ccccc2c2oc(C(=O)N3CCN(C(=O)c4ccco4)CC3)cc12,0.195
9,CCC(C)NC(=O)c1cn(CC)c2ccc(S(=O)(=O)N(C)C)cc2c1=O (stereo not given),-0.32
10,O=C(OCN1C(=O)c2ccccc2C1=O)C1CCCCC1,1.03
11,O=C(Nc1nc(-c2ccccn2)cs1)C1CC1,0.575
12,COCCOC(=O)C1=C(C)N=c2s/c(=C\c3cccs3)c(=O)n2C1c1cccs1 (stereo not given),2.83
13,CCOC(=O)c1sc2nc(NC(=O)C(C)(C)C)sc2c1C,-0.52
14,Cn1c(Cc2ccccc2)nnc1SCC(=O)NC1CCCCC1,1.4
15,CCCNC(=O)C1CC(=O)N(c2ccc(OCC(=O)Nc3cc(C)cc(C)c3)cc2)C1 (stereo not given),2.06
16,O=P(O)(CN1CCCCCC1)CN1CCCCCC1,0.24
17,O=c1oc2c3c4c(cc2cc1-c1nc2ccccc2[nH]1)CCCN4CCC3,1.73
18,CCOC(=O)c1[nH]c(C)c(C(=O)NC)c1C,1.32
19,CCCOc1ccc(C2C(C(=O)OC)=CN(CCOC)C=C2C(=O)OC)cc1,2.16
20,CCCCN(CC)CCCNC(=O)c1cc2c(=O)n(C)c3ccccc3c2n1C,-0.01
